PfHsp40 rescue = compounds rescuing yeast from Plasmodium falciparum HSP40 toxicity. S. cerevisiae expressing PfHsp40, growth rescue, ATP luminescence. growth rescue, % at 12.5 µM. 340,000 tested, 0.68% active. AID 504582; in the data active means growth rescue above about 28%, passing the limit was not always enough;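 further: yeast W303a lacking pdr1 and pdr3 grown in galactose medium; growth measured after three days at 30 °C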
PrPC TRFRET = inhibitors of human cell surface prion protein PrPC. inhibition, % at 13.8 µM. TR-FRET read-out. 370,000 tested, 0.43% active. P04156; in the data active means inhibition above about 24%
PriA SSB inh = K. pneumoniae PriA-SSBct interaction inhibition; AlphaScreen SSBct-PriA binding, biotinylated peptide; inhibition, % at 33 µM; 430,000 tested, 0.6% active; AID 1272365; in the data active means inhibition mostly above about 37%, no sharp cut-off; inactive means mostly below about 20%
Yp Topo-I inh = inhibitors of Yersinia pestis topoisomerase I. activity, % at 10 µM. Y. pestis Topo-I cleavage product accumulation, plate reader. 360,000 tested, 0.064% active; in the data active means activity above about 50%, passing the limit was not always enough
BJeLR viability = BJeLR cell viability loss | 300,000 tested, 0.17% active | AID 1554 | inhibition, % (test concentration not listed) | BJeLR (HRASV12) viability, CellTiter-Glo ATP luminescence, 48 h; in the data active means inhibition above about 50%
PrP 5UTR inh = inhibition of PrP 5' UTR reporter expression; cell-based PrP 5' UTR mRNA reporter, plate reader; inhibition, % (concentration not given with the values); 340,000 tested, 0.35% active; in the data active means inhibition above about 52%
Numbers stand for hits; ! = not confirmed by another sample. Shown are actives, neighbours in structure and some others; about 1.7% of the full set was active somewhere.

NNc1nc2ccccc2[nH]c1=O was read as PriA SSB inh 38.0.
Screening O=C1NC[C@@H](Cc2cccc3ccccc23)N(CCc2cc(C(F)(F)F)cc(C(F)(F)F)c2)C1=O returned PfHsp40 rescue 43.7, PrPC TRFRET inactive, PriA SSB inh inactive, Yp Topo-I inh inactive, BJeLR viability inactive and PrP 5UTR inh inactive.
O=S(=O)(N1CCCCC1)n1nnc2cc3ccccc3cc21 was read as PrPC TRFRET inactive.
`CCCOc1ccc(N2C(=O)CC(N3CCC(C(=O)OCC)CC3)C2=O)cc1` (stereo not drawn) gave PfHsp40 rescue 523, PrPC TRFRET inactive, PriA SSB inh inactive, Yp Topo-I inh inactive, BJeLR viability inactive and PrP 5UTR inh inactive.
Screening Clc1nc(-c2ccccn2)n[nH]1 returned PriA SSB inh 163.
For COc1ccc(-c2csc(NC(=O)c3ccccc3Br)c2C(=O)O)cc1 the results were PfHsp40 rescue 57.8, PrPC TRFRET inactive, PriA SSB inh inactive, Yp Topo-I inh inactive, BJeLR viability inactive and PrP 5UTR inh inactive.
`COc1cccc(N2CCN(c3ncnc4c3[nH]c3ccc(F)cc34)CC2C)c1` (stereo not drawn) gave PfHsp40 rescue inactive, PrPC TRFRET 85.4, PriA SSB inh 42.1, Yp Topo-I inh inactive, BJeLR viability inactive and PrP 5UTR inh inactive.
O=C(NCC(c1cccs1)N1CCc2ccccc21)c1ccc2c(c1)OCO2 (stereo not drawn) was read as PriA SSB inh 39.0.
For CCCCCCCCCCOC(=O)Cn1c(COc2ccccc2OC)[n+](C)c2ccccc21 the results were PfHsp40 rescue 316, PrPC TRFRET inactive, PriA SSB inh inactive, Yp Topo-I inh inactive, BJeLR viability inactive and PrP 5UTR inh inactive.
Screening O=C(CNC(=O)c1ccc(Cl)cc1)Nc1ccc(Br)cc1C(=O)c1ccccc1 returned PfHsp40 rescue inactive, PrPC TRFRET inactive, PriA SSB inh inactive, Yp Topo-I inh inactive, BJeLR viability inactive and PrP 5UTR inh inactive.
Screening COc1ccc(C)c2sc(NC(=O)c3ccc(Cl)s3)nc12 returned PriA SSB inh inactive.
For CCCSC(=S)c1c(C)[nH]n(-c2ccccc2)c1=O the results were PfHsp40 rescue 305.0, PrPC TRFRET inactive, PriA SSB inh inactive, Yp Topo-I inh inactive, BJeLR viability inactive and PrP 5UTR inh inactive.
Screening O=C(c1ccccc1)c1c2c(cc3sc4ccccc4[n+]13)-c1cccc3cccc-2c13 returned PfHsp40 rescue 119, PrPC TRFRET inactive, PriA SSB inh inactive, Yp Topo-I inh inactive and PrP 5UTR inh inactive.
Screening Cc1cc2cc(CNC(=S)NC3CCCCC3)ccc2[nH]1 returned PfHsp40 rescue inactive, PrPC TRFRET inactive, PriA SSB inh inactive, Yp Topo-I inh inactive, BJeLR viability inactive and PrP 5UTR inh inactive.
CC(=O)Nc1ccc(C=NNc2ccc([N+](=O)[O-])cc2S(=O)(=O)Nc2ccccc2C(=O)O)cc1 was read as PfHsp40 rescue inactive, PrPC TRFRET inactive, PriA SSB inh inactive, Yp Topo-I inh inactive and PrP 5UTR inh inactive.
Screening Brc1ccc(Cn2c(-c3ccc(Br)o3)nc3ccccc32)o1 returned PfHsp40 rescue 56, PrPC TRFRET inactive, PriA SSB inh 57!, Yp Topo-I inh inactive, BJeLR viability inactive and PrP 5UTR inh inactive.
COc1cccc2cc(C(=O)NCCn3nc(-c4ccccn4)c4c3CCCC4)oc12 was read as PriA SSB inh inactive.
CN1C(=O)[C@@]2(C(=C(O)c3ccc(Br)cc3)C(=O)C(=O)N2CCCN2CCOCC2)c2ccccc21 was read as PriA SSB inh inactive.
Screening COc1ccc2oc(=O)c(-c3csc(Nc4cccc(O)c4)n3)cc2c1 returned PfHsp40 rescue 449, PrPC TRFRET inactive, PriA SSB inh inactive, Yp Topo-I inh inactive, BJeLR viability inactive and PrP 5UTR inh inactive.
Cc1c(O)cc2n(c1=O)-c1ccccc1C2(C)C was read as PfHsp40 rescue inactive, PrPC TRFRET inactive, PriA SSB inh inactive, Yp Topo-I inh inactive, BJeLR viability inactive and PrP 5UTR inh inactive.
CCCCN1CC(COCc2ccccc2)Oc2cccc(F)c2S1(=O)=O (stereo not drawn) was read as PfHsp40 rescue inactive, PrPC TRFRET inactive, PriA SSB inh inactive, Yp Topo-I inh 58.9 and PrP 5UTR inh inactive.
`CC(=O)c1cccc(NC(=O)[C@@H]2CSc3nc(C(C)(C)C)cc(=O)n3C2)c1` gave PriA SSB inh inactive.
Nc1cc2c3ccccc3ccc2c2ccccc12 was read as PfHsp40 rescue 249, PrPC TRFRET inactive, PriA SSB inh inactive, Yp Topo-I inh inactive and PrP 5UTR inh inactive.
Cc1cc(C(=O)Nc2ccncc2)ccc1[N+](=O)[O-] was read as PfHsp40 rescue inactive, PrPC TRFRET inactive, PriA SSB inh inactive, Yp Topo-I inh inactive, BJeLR viability inactive and PrP 5UTR inh inactive.
For CCCCC(c1nnnn1Cc1ccco1)N1CCN(c2nc3ccccc3s2)CC1 (stereo not drawn) the results were PfHsp40 rescue 27.4, PrPC TRFRET inactive, PriA SSB inh inactive, Yp Topo-I inh inactive, BJeLR viability inactive and PrP 5UTR inh inactive.
OC1CNC1 was read as PriA SSB inh inactive.
Screening COc1cc2nc(C3CCC3)nc(N3CCN(c4ccccc4OC)CC3)c2cc1OC returned PfHsp40 rescue inactive, PrPC TRFRET inactive, PriA SSB inh 39, Yp Topo-I inh inactive, BJeLR viability inactive and PrP 5UTR inh inactive.
O=C(NCCOc1ccc2nnc(-c3cccc(F)c3)n2n1)Nc1ccc2c(c1)OCO2 was read as PriA SSB inh inactive.
Screening COc1ccc2cc(Br)ccc2c1CC(=O)NCc1cccnc1 returned PriA SSB inh inactive.
`NC(=S)NN=Cc1nccc2c(N)cccc12` gave PrPC TRFRET inactive and Yp Topo-I inh inactive.
CN(C)c1ccc(/C=C/c2nc3ccccc3c(=O)[nH]2)cc1 was read as PfHsp40 rescue inactive, PrPC TRFRET inactive, PriA SSB inh inactive, Yp Topo-I inh inactive, BJeLR viability inactive and PrP 5UTR inh 60.5.
COc1ccc([N+](=O)[O-])cc1NC(=O)C(C)OC(=O)c1ccccc1C(=O)c1ccc(Cl)cc1 (stereo not drawn) was read as PfHsp40 rescue 71.6, PrPC TRFRET inactive, PriA SSB inh inactive, Yp Topo-I inh inactive, BJeLR viability inactive and PrP 5UTR inh inactive.
`COc1ccc(S(=O)(=O)NCc2cc(=O)n(C)c(=O)n2C)cc1F` gave PfHsp40 rescue inactive, PrPC TRFRET inactive, PriA SSB inh inactive, Yp Topo-I inh inactive, BJeLR viability inactive and PrP 5UTR inh inactive.
Screening Cc1nc2c([nH]1)CC(C(=O)N1CCN(S(C)(=O)=O)CC1)CC2 (stereo not drawn) returned PriA SSB inh inactive.
O=S(=O)(O)c1cc(O)c2c(O)c(N=Nc3cc(Cl)ccc3O)c(S(=O)(=O)O)cc2c1 was read as PfHsp40 rescue inactive, PriA SSB inh 57.7, Yp Topo-I inh 65.0, BJeLR viability inactive and PrP 5UTR inh inactive.
COc1cc(C(=O)ON=C2C3CC4CC(C3)CC2C4)cc(OC)c1OC was read as PfHsp40 rescue 325, PrPC TRFRET inactive, PriA SSB inh inactive, Yp Topo-I inh inactive, BJeLR viability inactive and PrP 5UTR inh inactive.
O=C1CC(c2nc(-c3ccccc3F)no2)CN1c1cccc(Cl)c1 (stereo not drawn) was read as PriA SSB inh inactive.
Screening O=C(COC(=O)c1cc(F)c(F)cc1Cl)NC1CC1 returned PfHsp40 rescue inactive, PrPC TRFRET inactive, PriA SSB inh inactive, Yp Topo-I inh inactive, BJeLR viability inactive and PrP 5UTR inh inactive.
Cc1ccc(S(=O)(=O)N2CCN(C[C@H](O)COc3ccc(C(=O)c4ccccc4)cc3)CC2)cc1 was read as PriA SSB inh inactive.
Screening Cc1ccc(C(N)=NOC(=O)Oc2ccccc2)cc1 returned PriA SSB inh inactive.
